Shown are actives, neighbours in structure and some others; about 21% of the full set was active somewhere.
IL-1B inflam inh = inhibitors of inflammasome signaling (IL-1 beta secretion); THP-1 LPS/ATP IL-1B secretion, AlphaLISA, 16 h; stronger effect = lower value; activity change, % at 57.5 µM; 4.7% of 360,000 active; AID 743279; in the data active = activity change below about -50%; inconclusive = mostly about -30% to -49%
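THP-1 cells pretreated 1 hr with compounds (up to 57.5 uM final), then stimulated with LPS (250 ng/mL final) plus ATP (1.25 mM final); secreted IL-1B measured by AlphaLISA after 16 hr, decreased signal indicating inhibition.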
RORgamma inh = ROR gamma (mouse) transcription inhibition; P51450; Potency, µM (titrated, usually from 53.6 µM), most hits filed as inhibitors; Drosophila S2 Gal4-RORgamma UAS-luciferase reporter, 20 h; 5.4% of 310,000 active; note: nearly all actives have a fitted effect of over 60% in size
Target sequence (P51450 whole entry, looked up, the tested form may be a part): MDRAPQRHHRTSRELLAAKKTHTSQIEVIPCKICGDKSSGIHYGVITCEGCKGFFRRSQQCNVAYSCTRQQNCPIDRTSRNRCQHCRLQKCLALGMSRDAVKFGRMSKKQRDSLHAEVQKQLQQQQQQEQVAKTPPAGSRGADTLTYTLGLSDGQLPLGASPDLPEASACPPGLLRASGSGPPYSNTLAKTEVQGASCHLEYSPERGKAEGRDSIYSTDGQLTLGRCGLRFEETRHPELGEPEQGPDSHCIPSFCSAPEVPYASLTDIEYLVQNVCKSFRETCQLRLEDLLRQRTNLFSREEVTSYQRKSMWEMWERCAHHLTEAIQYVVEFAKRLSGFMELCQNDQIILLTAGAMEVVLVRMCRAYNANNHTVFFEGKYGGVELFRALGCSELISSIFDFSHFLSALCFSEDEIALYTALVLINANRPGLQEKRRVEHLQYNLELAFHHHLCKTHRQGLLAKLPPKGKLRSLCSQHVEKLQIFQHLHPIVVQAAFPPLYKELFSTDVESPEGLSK
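Stable Schneider cell line, Gal4 DNA-binding domain fused to ROR gamma, UAS-luciferase. Cmpd 1 hr RT → CuSO4 700 uM final → 20 hr RT → luciferase reagent 10 min → luminescence.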
TDP1 cell noCPT = qHTS for Inhibitors of human tyrosyl-DNA phosphodiesterase 1 (TDP1): qHTS in cells in absence of CPT; Potency, µM (highest dose often 46.2 µM), actives largely listed as inhibitors; 15% of 420,000 active; DT40 Tdp1-/- hTDP1 cells, no CPT, ATP luminescence, 48 h; AID 686978, 2013; note: nearly all actives have a fitted effect of over 55% in size
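Readout: luminescence from CellTiter-Glo after 30 min in the dark at RT. Cells: DT40 Tdp1-/- with stable hTDP1, 400/well. Exposure: compounds alone, ≥48 hr, 37 °C.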
Gal4-VP16 FLuc = inhibits Gal4-VP16 luciferase reporter, ROR gamma counter-screen | Drosophila S2 Gal4-VP16 UAS-luciferase, luminescence, 20 h | Potency, µM (top dose mostly 53.6 µM), actives largely listed as inhibitors | 3.5% of 310,000 active | AID 2546;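 note: Gal4-VP16 expression switched on by copper sulfate through the metallothionein promoter; nearly all actives have a fitted effect of over 50% in size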
TDP1 cell CPT = growth inhibition of DT40 Tdp1-/-;hTDP1 cells with camptothecin (screen for TDP1 inhibitors) | chicken DT40 Tdp1-/-;hTDP1 cells + 20 nM CPT, ATP luminescence, 48 h | Potency, µM (titrated, usually from 46.2 µM), usual class: inhibitors | 12% of 420,000 active | AID 686979; note: nearly all actives have a fitted effect of over 55% in size
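Chicken DT40 Tdp1-/- cells complemented with human TDP1, 400 cells/well, exposed to compounds plus 20 nM camptothecin for at least 48 h at 37 C; viability read as ATP content by CellTiter-Glo luminescence.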
ELG1 DNA repair = blocks ELG1-dependent DNA repair in HEK293T cells | AID 504467 | Potency, µM (doses to about 46.1 µM), most hits filed as inhibitors | HEK293T ELG1-luciferase reporter, luminescence, 16 h; DNA damage induced by 5-fluorouridine | 2.3% of 330,000 active; note: nearly all actives have a fitted effect of over 55% in size
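DMSO vehicle served as the neutral condition. Each well held 2,000 cells given 5-fluorouridine plus compound; after 16 hr at 37 °C/5% CO2, ONE-Glo was added and luciferase measured 30 min later.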
Each line names hits and unclear results; the compound was inactive in the other large screens. Unless noted, calls come from the whole dose curve; as a rule, active = well fitted curve in the direction sought with a large enough effect; inconclusive = small, poorly fitted or top-dose-only effect, or another doubt; inactive = no such curve, though single readings can be large; an effect the other way counts as inactive or inconclusive.

Cc1ccc(C(=O)N(CCc2ccccc2)Cc2ccccc2)cc1S(=O)(=O)N1CCCCC1	TDP1 cell noCPT 18µM, TDP1 cell CPT inconclusive, ELG1 DNA repair inconclusive (no result: RORgamma inh, Gal4-VP16 FLuc)
CCCCNC(=S)NNC(=O)c1csc(C(C)C)c1	RORgamma inh 7.9µM, TDP1 cell noCPT inconclusive, Gal4-VP16 FLuc inconclusive, TDP1 cell CPT inconclusive
Cc1nc([N+](=O)[O-])c(Sc2nc3ccccc3[nH]2)n1Cc1ccccc1	IL-1B inflam inh -105.3, RORgamma inh 10µM, TDP1 cell noCPT 11.6µM, Gal4-VP16 FLuc inconclusive, TDP1 cell CPT 8.2µM, ELG1 DNA repair inconclusive
Cc1cccc2cc(CN(Cc3ccco3)C(=O)c3ccco3)c(=O)[nH]c12	none
CS(=O)(=O)c1ccc(S(=O)CC(=O)OCc2ccccc2)c([N+](=O)[O-])c1 (stereo unspecified)	IL-1B inflam inh -163.5, RORgamma inh 4.47µM, TDP1 cell noCPT 0.326µM, Gal4-VP16 FLuc 4.47µM, TDP1 cell CPT 0.231µM, ELG1 DNA repair inconclusive
Cc1cccc(N2C(=O)C(Oc3ccc(Cl)cc3Cl)C2C(=O)O)c1C (stereo unspecified)	TDP1 cell noCPT inconclusive, Gal4-VP16 FLuc inconclusive, TDP1 cell CPT inconclusive
Cc1cccc(OCCCC(=O)NC(C)C)c1	TDP1 cell noCPT 23.1µM
CCC(C(=O)c1ccc2ncccc2c1)c1ccccc1 (stereo unspecified)	TDP1 cell noCPT 16µM, Gal4-VP16 FLuc inconclusive, TDP1 cell CPT 15µM
CCCCNC(=S)NNC(=O)c1sccc1C	RORgamma inh 1.4µM
Cc1ccc(-c2cc(C(=O)N3CCN(C4CCS(=O)(=O)C4)CC3)c3ccccc3n2)cc1 (stereo unspecified)	IL-1B inflam inh inconclusive, TDP1 cell noCPT inconclusive, TDP1 cell CPT 13µM (no result: RORgamma inh, Gal4-VP16 FLuc)

Assay outcomes as filed in PubChem BioAssay.
